Screening results deposited in PubChem by several laboratories.
Sampled rows, rich in hits. Any-hit rate of the full collection: about 4.1%.
Mot1-301 SUMO = blocks SUMOylation pathway, rescuing yeast Mot1-301 growth. S. cerevisiae Mot1-301 growth rescue, ATP luminescence, 38.5C; percent above DMSO median, 100 means doubled. growth rescue, % at 18.8 µM. 320,000 compounds, 1% hits;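 active means every valid replicate shows activation above 250% relative to neutral control wells; inactive means the rest, any valid replicate at or below 250%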;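 further: OY570 slx delta 5 strain wells were the positive control but not used for scaling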
CHT block = inhibitors of human choline transporter CHT | CHT-expressing cells, membrane potential dye, choline response; active compounds read low | B-score at 10 µM | Q9GZV3 | 310,000 compounds, 0.86% hits;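 active means B-score over 3 SD under the library average, and starting fluorescence ratio not unusually high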;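 further: choline stimulus applied at its EC90 after an EC20 pre-addition; B-score computed on integrated fluorescence ratio after choline addition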
Target sequence (Q9GZV3 whole entry, looked up): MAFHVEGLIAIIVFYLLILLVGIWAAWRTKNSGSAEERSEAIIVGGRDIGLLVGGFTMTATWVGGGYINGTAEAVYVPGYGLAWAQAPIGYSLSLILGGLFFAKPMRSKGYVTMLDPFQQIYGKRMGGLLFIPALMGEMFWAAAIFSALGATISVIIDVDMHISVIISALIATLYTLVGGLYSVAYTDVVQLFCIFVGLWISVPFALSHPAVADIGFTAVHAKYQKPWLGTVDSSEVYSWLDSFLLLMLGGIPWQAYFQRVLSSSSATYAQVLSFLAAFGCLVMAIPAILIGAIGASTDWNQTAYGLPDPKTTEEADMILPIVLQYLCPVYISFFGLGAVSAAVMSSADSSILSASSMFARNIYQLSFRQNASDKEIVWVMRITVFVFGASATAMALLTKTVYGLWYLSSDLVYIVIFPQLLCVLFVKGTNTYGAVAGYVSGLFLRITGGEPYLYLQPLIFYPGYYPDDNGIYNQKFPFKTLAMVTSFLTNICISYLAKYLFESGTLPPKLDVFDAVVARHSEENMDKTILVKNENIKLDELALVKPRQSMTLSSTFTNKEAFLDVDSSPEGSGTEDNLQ
MEKK3 PB1 HTS = modulators (inhibitors or enhancers) of MEK5 binding to human MEKK3 PB1 domain. Q99759. bead-based flow cytometry, Alexa488-MEK5 binding to MEKK3; actives lie on both sides; 0 = blocked by unlabeled MEK5, 100 = vehicle. binding response (% of control), % at 10 µM. 290,000 compounds, 1.4% hits. AID 1529;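 active means binding response more than 3 SD above or below the average of its plate-row segment, actives on both sides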;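 further: Alexa488 bead fluorescence after subtracting the streptavidin-only scavenger bead signal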
MEKK2mut PB1 HTS = signal of MEK5 binding to mutant human MEKK2 PB1 domain | bead flow cytometry, Alexa488-MEK5 binding to MEKK2 mutant | percent response, % at 10 µM | 290,000 compounds, 0.35% hits | AID 1530; in the data active means percent response above about 24%, passing the limit was not always enough
CHT allo act = allosteric activators of human choline transporter CHT; Q9GZV3; CHT-expressing cells, membrane potential dye, choline EC20; active compounds read high; LV-AA mutant CHT in HEK293 cells; B-score at 10 µM; 310,000 compounds, 0.49% hits;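 active means initial fluorescence not abnormally high and integrated response B-score, plate-corrected, over 3 SD above library mean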
MEKK2wt PB1 HTS = raises or lowers MEK5 binding to wildtype human MEKK2 PB1 domain; Q9Y2U5; bead flow cytometry, Alexa488-MEK5 binding to MEKK2 WT; actives lie on both sides; binding response (% of control), % at 10 µM; 290,000 compounds, 1.1% hits; AID 1531; in the data active means binding response below about 67% or above about 130%
Starred values were filed as active, the others as inactive; i = inactive; . = not tested or not shown; + = active, no number; [ ] = dose if it differs, or a comment.

SMILES | Mot1-301 SUMO | CHT block | MEKK3 PB1 HTS | MEKK2mut PB1 HTS | CHT allo act | MEKK2wt PB1 HTS
O=C(Nc1nc2ccc(SC(F)F)cc2s1)c1ccc(NS(=O)(=O)c2ccc(F)c(F)c2)cc1 | 622* | i | 94 | 0 | i | 100
CCOc1ccc(N=C2NC(=O)C(CC(=O)Nc3ccc(OC)cc3)S2)cc1 (centres undefined) | 7 | i | 103 | 1 | i | 92
Fc1ccc(N2CCN(c3ncnc4c3nnn4Cc3ccccc3Cl)CC2)cc1 | -2 | i | 71*[inhibitor] | -3 | i | 89
CCCC1CC(C)(/C(C)=N\NC(N)=S)OC1=O (centres undefined) | -9 | -9.3* | 95 | -9 | i | 87
Cc1cc(=O)n2[nH]c(N)c(N=Nc3ccccc3)c2n1 | -20 | i | 105 | -1 | i | 111
O=C(CN1C(=O)c2ccccc2S1(=O)=O)NCCc1ccc(F)cc1 | -11 | . | . | . | . | .
O=C(CNC(=O)N1CC(=O)Nc2ccccc21)Nc1cccc(F)c1 | 21 | i | 102 | 1 | i | 101
CS/C(N)=N/N=C/c1cc(C)ccc1O | . | i | 61 | -24 | i | 68
O=C(NNc1ccccc1)C(=O)NNS(=O)(=O)c1ccc([N+](=O)[O-])cc1 | 368* | i | 102 | -3 | i | 94
COc1ccc(Cl)cc1NC(=O)CN(C)CC(=O)Nc1c(C)n(C)n(-c2ccccc2)c1=O | 281* | . | . | . | . | .
COCC(C)n1c(SCC(=O)NNC(=O)c2ccc(F)cc2)nc2ccccc2c1=O (centres undefined) | 346* | i | 103 | 12 | i | 122
O=S(=O)(/C=C/c1ccccc1)N1CCN(c2nc(-c3cccnc3)nc3ccccc23)CC1 | 614 | i | 102 | 0 | i | 98
Cn1c(=O)c2c(ncn2CC2OCCO2)n(C)c1=O | -3 | i | 104 | 7 | i | 105
Cc1ccc(NS(=O)(=O)c2ccc(C(=O)Nc3nncs3)cc2)cc1 | 6 | . | . | . | . | .
Cc1cccc(N2CCN(C(=O)c3ccc(NC(=O)C4CCCO4)cc3)CC2C)c1 (centres undefined) | 2 | i | 0.0*[inhibitor] | -17 | i | -1.0*[inhibitor]
Cc1ccc(N/C=C(\C2OC(=O)c3ccccc32)[N+](=O)[O-])c(C)c1 (centres undefined) | -10 | i | 96 | -3 | i | 94
c1cn2cc(-c3ccc4c(c3)OCO4)nc2s1 | -3 | i | 98 | -1 | i | 98
Cc1ccc2c(C(=O)CNc3nncs3)c(C)[nH]c2c1 | -3 | i | 75 | -28 | i | 73
CCCN1CCc2c(sc(NC(=S)NC(=O)c3ccccc3)c2C#N)C1 | 102 | i | 95 | 8 | i | 0.0*
CC1=NN(c2ccc(Br)cc2)C(=O)/C1=C/c1ccc(-c2ccccc2C(=O)O)o1 | -2 | -7.2* | 101 | 7 | i | 101
Cc1ccc(-n2c(C)nnc2SC(C)C(=O)N2CCCC2)cc1 (centres undefined) | 285* | i | 100 | -2 | i | 102
Cc1ccc(N(C(C)C(=O)Nc2ccc(S(=O)(=O)N3CCOCC3)cc2)S(C)(=O)=O)cc1C (centres undefined) | 286* | i | 97 | 4 | i | 98
COc1ccccc1CNC(=O)C1CCN(S(=O)(=O)c2ccc3c(c2)NC(=O)CO3)CC1 | 5 | i | 91 | -10 | i | 88
COc1ccc(NC(=O)C2CCCN2C(=O)Oc2ccccc2)cc1 (centres undefined) | -5 | i | 93 | -2 | i | 94
COc1ccc(C(C(=O)NC2CCCCC2)N(C(=O)c2sc(C)nc2C)c2ccccc2)cc1 (centres undefined) | -7 | i | 99 | -3 | i | 97
CCOC(=O)C1CCN(S(=O)(=O)c2ccccc2)CC1 | 0 | i | 102 | 2 | i | 104
OCCOCCn1c(-c2ccccc2)nc(=S)c2c1CCCC2 | 15 | i | 96 | -3 | 6.4* | 102
O=C(N/N=C/c1ccccc1OC(F)F)c1cc(-c2ccncc2)nc2ccccc12 | -11 | -6* | 103 | -3 | i | 95
Cc1ccc(S(=O)(=O)NC(=O)Nc2ccccc2)cc1 | -2 | i | 101 | -9 | i | 96
